FBW7 act – activators of human E3 ligase FBW7; Q969H0; AlphaScreen FBW7–phospho-cyclin E peptide binding, activator screen; normalized activity (activation), % at 26.1 µM; 650,000 compounds, 0.13% hits; in the data active = normalized activity above about 1.9%;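 note: purified mutant Fbw7 with reduced substrate affinity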
GPR151 activ – activates the human receptor GPR151; 650,000 compounds, 1% hits; activation, % at 11.2 µM; PathHunter beta-arrestin GPR151 cells, luminescence; Q8TDV0; in the data active = activation above about 4.9%
MITF inh – blocks human microphthalmia-associated transcription factor | O75030 | AlphaScreen MITF homodimerization, bead proximity signal | inhibition, % at 2.6 µM | 650,000 compounds, 0.91% hits | AID 1259374; in the data active = inhibition above about 50%
TEAD-YAP inh – TEAD-YAP interaction inhibition; HEK-TIYL cells, TEAD-Gal4/YAP UAS-luciferase luminescence; inhibition, % at 9.12 µM; 640,000 compounds, 1.4% hits; AID 1259422; in the data active = inhibition above about 32%
Of the large screens only hits and unclear results are named; the others gave an inactive call. The list is not random: actives were taken first. Their share in the collection is about 3.4%.

COC(=O)c1sc2ncn(Cc3cccc(Cl)c3)c(=O)c2c1C	none
Cc1ccc(/C=C2/SC(=S)N(CCCC(=O)O)C2=O)cc1	TEAD-YAP inh 85.9
COCCN1C(=O)C2C(C(=O)Nc3cccc(C)c3)C3C=CC2(O3)C1C(=O)NC1CCCC(C)C1C (stereo not given)	none
N#C/C(=C\c1ccc(-c2cccc([N+](=O)[O-])c2)o1)C(N)=O	none
CNC(=O)N(C1=NCC(C)S1)c1cccc(Cl)c1 (stereo not given)	TEAD-YAP inh 40
c1ccc(CSc2nc3ccncc3[nH]2)cc1	TEAD-YAP inh 57
CN(C)c1ccc(/C=N/Nc2nc3ccccc3o2)cc1	TEAD-YAP inh 55
Cc1ccoc1C(=O)Nc1ccc2ccccc2c1	TEAD-YAP inh 40.6
O=c1c(O[C@@H]2O[C@H](CO)[C@@H](O)[C@H](O)[C@H]2O)c(-c2ccc(O)c(O)c2)oc2cc(O)cc(O)c12	MITF inh 61.1
CCOC(=O)c1cccc(NC(=O)CCC2CCCCC2)c1	FBW7 act 2.1
CCNc1nccc(NCc2cccc(C(F)(F)F)c2)n1	TEAD-YAP inh 37
CC1CCc2c(sc(NC(=O)c3ccco3)c2C(=O)O)C1 (stereo not given)	TEAD-YAP inh 33
CC(C)(C)c1nn2cnnc2n(/N=C/c2ccccc2I)c1=O	none
Clc1ccc(-n2ncc3c(N4CCN(c5cccc(Cl)c5)CC4)ncnc32)cc1	none
CCOC(=O)COc1ccccc1/C=C1\SC(=S)N(CC)C1=O	none
COCCCNS(=O)(=O)c1cc(Br)cnc1N	none
CC1CCCN(C2=NC(=O)/C(=C/c3ccc(O)cc3)S2)C1 (stereo not given)	TEAD-YAP inh 49
COc1ccc(C2=C/C(=C/c3ccco3)C(=O)O2)cc1OC	MITF inh 73.7
COc1cccc(C(=O)Nc2nnc(SC)s2)c1	TEAD-YAP inh 42.8
C=CCNc1nc2c(c(=O)n(C)c(=O)n2C)n1CCC(C)C	TEAD-YAP inh 33
COC(=O)Cn1cnc2c1c(=O)[nH]c(=O)n2C	none
O=C1ON=C(c2ccccc2)/C1=C\c1ccccc1O	MITF inh 67.6
COc1cccc(C2C(C#N)=C(N)Oc3n[nH]c(-c4ccc5c(c4)OCO5)c32)c1OCc1ccc(F)cc1 (stereo not given)	none
CC(=O)O/N=C(\N)c1nonc1N1CCOCC1	FBW7 act 1.9
CCCn1cc(SCC(=O)Nc2ccc(OCC)cc2)c2ccccc21	none
CCn1c(C(=O)Nc2cccc(C(C)=O)c2)cc2sc(Cl)cc21	none
O=C(O)CN1C(=O)/C(=C/c2ccc(-c3ccccc3[N+](=O)[O-])o2)SC1=S	none
COC(=O)c1ccc(C2Nc3ccc4ncccc4c3C3=C2C(=O)CCC3)cc1OC (stereo not given)	TEAD-YAP inh 59
O=C(NCCN1CCOCC1)c1cnc(N2CCc3ccccc3C2)s1	none
COc1ccccc1NC(=O)N1CCC(c2nc3ccc(Cl)cc3[nH]2)CC1	TEAD-YAP inh 80
Cc1ccc(-c2cc(C(=O)Nc3ccc(F)c([N+](=O)[O-])c3)c3ccccc3n2)cc1	none
COc1cccc(-c2cc(C(=O)N3CCOCC3)c3ccccc3n2)c1	none
C=CCN(CC=C)CCOc1ccc(C)cc1OC	none
O=C(O)CN1C(=O)/C(=C\c2ccc(O)cc2O)SC1=S	MITF inh 87
Cc1ccc(C)c(NC(=O)c2ccc(=O)n(Cc3cccc(F)c3)c2)c1	none
CCOC(=O)c1csc2c1CCC/C2=N/O	TEAD-YAP inh 51
NC(=O)COC(=O)c1ccc(S(=O)(=O)N2CCCc3ccccc32)cc1	none
NS(=O)(=O)c1ccc(S(=O)(=O)Nc2ccc([N+](=O)[O-])cc2)cc1	none
CC(=O)Nc1ccc(-n2c(C)ccc2C)c(C(=O)O)c1	MITF inh 57
O=C(O)C1=C(C(=O)Nc2ccc3c(c2)OCCO3)CCCC1	TEAD-YAP inh 55.3
COc1ccccc1NC(=O)Cn1c(-c2nonc2N)nc2ccccc21	TEAD-YAP inh 65
Cc1ccc2nc(-c3ccc(SCC(=O)O)nc3)[nH]c2c1	none
O=C(Nc1ccccc1)c1ccnc(N2CCN(c3ccccn3)CC2)c1	none
Cc1ccc(-n2ncc3c(N4CCOCC4)ncnc32)cc1C	TEAD-YAP inh 79
Cc1cnc(CNc2cc(-c3ccccc3F)nc(-c3ccccn3)n2)nc1	TEAD-YAP inh 33
c1cncc(CCNc2ccc3ncc(-c4cc5ccccc5s4)n3n2)c1	TEAD-YAP inh 72.6
CCOc1ccc(-n2c(-c3ccccc3)c[n+]3c2CCCCC3)cc1	TEAD-YAP inh 66
CCN(CC)c1cc(-c2ccccc2F)nc(-c2ccncc2)n1	none
